The campaign covered roughly 16,000 compounds. About 5,700 (36%) were called active. Not shown: some 24% with an inconclusive outcome. The list shows a part of the results. Unmarked numbers belong to inactive results. Calls come from the whole dose curve; as a rule, active = well fitted curve in the direction sought with a large enough effect; inconclusive = small, poorly fitted or top-dose-only effect, or effect the other way; inactive = no such curve, though single readings can be large or run the other way.
biological target: Cytochrome P450 1A2 (Homo sapiens) (UniProt P05177); experiment: Cytochrome panel assay with activity outcomes; details: recombinant CYP, pro-luciferin dealkylation, luminescence, p450-cyp1a2; series mostly up to 57.1 µM; activity, negative = inhibition: at the top concentration
Description: The P450 gene superfamily is involved in the metabolism and clearance of xenobiotics. This assay used various human CYP P450 isozymes to measure the dealkylation of various pro-luciferin substrates to luciferin. The luciferin is then measured by luminescence after the addition of a luciferase detection reagent. Pro-luciferin substrate concentration in the assay was equal to its KM for its CYP P450 isozyme. Inhibitors and some substrates limit the production of luciferin, and decrease measured luminescence.
NCGC Assay Protocol Summary:
1, Reagent, 2 uL, Isozyme and Pro-Luciferin
2, Library compounds, 23 nl, 40 uM to 0.24 nM dilution series
3, Controls, 23 nl, Isozyme specific inhibitor
4, Reagent, 2 uL, NADPH regeneration solution
5, Incubation time, 60 min, Isozyme specific temperature
6, Reagent, 4ul, Detection reagent
7, Incubation time, 20 min, Isozyme specific temperature
8, Detection, 1 sec, ViewLux luminescent read
The luciferase-based P450-GloTM Screening Systems were obtained from Promega (Madison, WI) for CYP 1A2 (V9770), CYP 2C9 (V9790), CYP2 C19 (V9880), CYP 2D6 (V9890), and CYP 3A4 Luciferin-PPXE (V9910) and were adapted for 1,536-well microplates and an automated protocol. The control compounds furafylline for 1A2 (F124), sulfaphenazole for CYP 2C9 (S0758), ketoconazole for CYP 2C19 (K1003), quinidine for 2D6 (Q3625), and ketoconazole for 3A4 (K1003) were purchased from Sigma Aldrich (St. Louis, MO). Recombinant P450 enzymes were obtained from baculovirus constructs expressed in insect cells (BD/Gentest).
Medium-binding white solid Kalypsys plates used. Mixtures kept on ice. 1A2: 10 nM 1A2, 100 uM Luc-ME, 100 mM KPO4; 2C9: 10 nM 2C9, 100 uM Luc-H, 25 mM KPO4; 2C19: 5 nM 2C19, 10 uM Luc-H EGE, 50 mM KPO4; 2D6: 5 nM 2D6, 30 uM Luc-ME EGE, 100 mM KPO4; 3A4: 10 nM, 25 uM Luc-PPXE. All amounts are reflected in their final concentration, working concentration is 2x.
NADPH regeneration solution: 1.3 mM NADP+, 3.3 mM glucose-6-phosphate, 3.3 mM MgCl2, 0.4 U/mL glucose-6-phosphate dehydrogenase for all isozymes, 200 mM KPO4 for 3A4. Mixture prepared at RT but kept on ice during automated run.
RT incubation in auxilliary plate hotel for 1A2, 2D6, and 3A4; 37C for 2C9 and 2C19.
Keywords: P450, CYP1A2, CYP2C19, CYP2C9, CYP2D6, CYP3A4, Luciferase, MLSMR, MLSCN, NIH Roadmap, qHTS, NCGC
% is set by controls: 0 for no effect and ±100 for the full control effect.

Cytochrome P450 1A2 (Homo sapiens), sequence (P05177 whole entry, looked up): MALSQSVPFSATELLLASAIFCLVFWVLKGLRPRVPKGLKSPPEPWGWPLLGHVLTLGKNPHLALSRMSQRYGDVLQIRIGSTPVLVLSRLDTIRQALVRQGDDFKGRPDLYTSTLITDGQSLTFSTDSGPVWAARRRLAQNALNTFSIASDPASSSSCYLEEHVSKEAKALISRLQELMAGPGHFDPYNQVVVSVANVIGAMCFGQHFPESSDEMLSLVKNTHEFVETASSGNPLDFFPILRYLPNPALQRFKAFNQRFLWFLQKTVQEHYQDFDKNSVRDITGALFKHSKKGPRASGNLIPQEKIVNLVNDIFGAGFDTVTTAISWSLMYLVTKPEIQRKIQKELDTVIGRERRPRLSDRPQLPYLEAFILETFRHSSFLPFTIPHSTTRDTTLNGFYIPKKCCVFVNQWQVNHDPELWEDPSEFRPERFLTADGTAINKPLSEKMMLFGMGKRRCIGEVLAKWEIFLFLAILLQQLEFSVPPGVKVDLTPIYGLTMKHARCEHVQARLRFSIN

Row | Structure (SMILES) | activity, negative = inhibition | AC50
1 | CN1CCN(c2ncc3ncc(=O)n(C)c3n2)CC1 | – | 12.6 µM (active)
2 | Cn1c[n+](C)cc1C(O)c1ccccc1 (stereo not given) | 1.79% | –
3 | C[C@@]12CC(=O)[C@H]3[C@@H](CCC4=CC(=O)CC[C@]43C)[C@H]1CCC2=O | 3.26% [at 25.6 µM] | –
4 | COc1ccc2cc1Oc1ccc(cc1)C[C@H]1c3cc(c(OC)cc3CCN1C)Oc1c(OC)c(OC)cc3c1[C@@H](C2)N(C)CC3 | 2.06% [at 2.29 µM] | –
5 | CC(=O)O[C@H]1C[C@@H](O[C@@H]2[C@H](C)O[C@H](O[C@@H]3[C@H](C)O[C@H](O[C@@H]4CC[C@@]5(C)[C@@H](CC[C@]6(C)[C@]5(C)C[C@H](O)[C@]5(C)[C@@H](C7=CC(=O)OC7)CC[C@@]56O)C4)C[C@@H]3O)C[C@@H]2O)O[C@@H](C)[C@H]1O[C@H]1O[C@@H](CO)[C@@H](O)[C@@H](O)[C@@H]1O | 0.0883% [at 25.6 µM] | –
6 | c1ccc(N2CC3(CCNCC3)C2)cc1 | 3.8% | –
7 | CC(=O)OCC1=C(C(=O)O)N2C(=O)[C@@H](N)[C@@H]2SC1 | -3.51% [at 25.6 µM] | –
8 | C[C@@]12CC[C@H]3[C@H](CC=C4C[C@@H](O)CC[C@@]43C)[C@@H]1CC[C@@H]2N(CCO)CCO | -4.6% [at 11.4 µM] | –
9 | CN1CC[C@@]2(CCCN(C(=O)c3ccco3)C2)C1 | 7.97% | –
10 | CC(C)[C@@H](C)/C=C\[C@@H](C)[C@@H]1CC[C@H]2C3=CC=C4C[C@@H](O)CC[C@]4(C)[C@H]3CC[C@]21C | -8.17% [at 11.4 µM] | –
11 | N#CC(C#N)=Cc1ccc(O)c(O)c1 | – | 5.01 µM (active)
12 | CC(C)CN1CC2(CCN(C(=O)Oc3ccccc3)CC2)C1 | -1.37% | –
13 | O=C1CN=C(c2cccs2)c2c(sc3c2CCCC3)N1 | – | 15.8 µM (active)
14 | CC[C@H]1CN2CC[C@@H]1C[C@H]2[C@@H](O)c1ccnc2ccc(OC)cc12 | -5.06% [at 25.6 µM] | –
15 | C/C(=C\C=C/[C@@H](C)C(=O)O)[C@H]1CN[C@H](C(=O)O)[C@@H]1CC(=O)O | -14.8% | –
16 | O=C(Nc1cccc(F)c1)N1CCC2(CC1)CCN(C(=O)Oc1ccccc1)CC2 | -13.8% | –
17 | CC(=O)O[C@H]1CC[C@@]2(C)[C@@H](CC[C@H]3[C@H]2CC(=O)[C@@]2(C)[C@@H]3C[C@H]3CC(C)=CC(=O)[C@H]32)C1 | -8.97% [at 2.29 µM] | –
18 | Cc1ccc(NC(=[OH+])c2cc3ccccc3cc2O)c(C)c1.Cc1ccc(NC(=[OH+])c2cc3ccccc3cc2O)c(C)c1.[Ni] | – | 0.251 µM (active)
19 | COC(=O)C(O)(c1c(C)[nH]c2ccccc12)C(F)(F)F (stereo not given) | – | 15.8 µM (active)
20 | CO[C@@H]1CC=C2CCN3CCC4=C(CC(=O)OC4)[C@]23C1 | 4.21% | –
21 | COC(=O)c1cc2c(cn1)[nH]c1ccccc12 | – | 0.631 µM (active)
22 | CS(=N)(=O)CC[C@H](N)P(=O)(O)O (stereo not given in full) | -13.9% [at 11.4 µM] | –
23 | CCOC(=O)c1c(NC(=O)C(c2ccccc2)c2ccccc2)sc2c1C1CCN2CC1 | -3.75% | –

Row | Structure (SMILES) | activity, negative = inhibition | AC50
24 | C1C[C@@H]2CN(CCCN3CCOCC3)[C@@H](C1)O2 | -10.8% [at 11.4 µM] | –
25 | CCN1C[C@]2(C)CC[C@@H](O)[C@]34[C@@H]5CC6[C@@H](OC)C[C@@](O)([C@H]5[C@@H]6O)[C@@H](C[C@@H]23)[C@H]14 | -9.03% | –
26 | O=C(O)/C=C\c1ccc[c]([Sb](=[O])([OH])[OH])c1 | -9.5% [at 2.29 µM] | –
27 | N[C@@H](Cn1ccc(=O)n(Cc2ccc(C(=O)O)cc2)c1=O)C(=O)O | -15.7% | –
28 | O=C(O)[C@H]1[O][Sb][O][C@@H](C(=O)O)C1O (stereo not given in full) | -15% [at 2.29 µM] | –
29 | CC[C@H]1CN2CCc3cc(OC)c(OC)cc3[C@H]2C[C@@H]1C[C@H]1NCCc2c1[nH]c1ccc(O)cc21 | -7.35% [at 11.4 µM] | –
30 | C[C@@]12CC[C@H](O)C[C@@H]1CC[C@H]1[C@@H]2C[C@@H](O)[C@]2(C)[C@@H](C3=CC(=O)OC3)CC[C@]12O | -3.8% [at 25.6 µM] | –
31 | CC(C)C(=O)Nc1ccc([N+](=O)[O-])c(C(F)(F)F)c1 | – | 0.316 µM (active)
32 | NCCc1c[nH]c2ccc(OC(=O)C(=O)O)cc12 | – | 2.51 µM (active)
33 | CCN1CCN(S(=O)(=O)c2ccc(Cl)nc2)CC1 | 9.49% | –
34 | COCCNC(=S)N1C2CCC1CC(NC(=O)NC13CC4CC(CC(C4)C1)C3)C2 (stereo not given) | 18.7% | –
35 | CN1CC[C@@]2(CCCN(C(=O)Oc3ccccc3)C2)C1 | -21.9% | –
36 | Nc1ncnc2c1ncn2[C@@H]1O[C@@H](COP(=O)(O)CP(=O)(O)OP(=O)(O)O)[C@H](O)[C@@H]1O | 2.41% | –
37 | COC(=O)[C@H]1[C@H](c2ccccc2)C(=O)[C@@]2(O)c3ccccc3O[C@@]12c1ccccc1 | -5.65% [at 11.4 µM] | –
38 | O=P(Nc1c(Cl)cccc1Cl)(c1ccccc1)c1nc2c(s1)CCCC2 (stereo not given) | -1.03% | –
39 | CCCn1c(C)c(C(=O)c2ccc3ccccc3c2)c2ccccc21 | – | 6.31 µM (active)
40 | c1csc(CN2CC3(CCNCC3)C2)n1 | 12.5% | –
41 | CC(=O)NCCc1c[nH]c2ccccc12 | – | 15.8 µM (active)
42 | Cc1cc(OC(=O)CCCNC(=O)OC(C)(C)C)c2c3c(c(=O)oc2c1)CCC3 | – | 2.24 µM (active)
43 | NNC(=O)c1ccc(O)cc1 | -20.8% | –
44 | O=c1[nH]c(=O)n(CCc2ccc(F)cc2)c(O)c1C=NCCCN1CCOCC1 | -8.06% | –
45 | CC(C)CCn1c(N)c(C(=O)NCc2cccs2)c2nc3ccccc3nc21 | – | 2.24 µM (active)

From PubChem BioAssay AID1851 (National Center for Advancing Translational Sciences (NCATS), 2009)
